Paper PMC4242493, “Sequence specificity incompletely defines the genome-wide occupancy of Myc”
Over roughly 33,000 sequences, “normalized occupancy” has its median near 0.075; the highest 2% begin near 0.095. The entries come from a sample that favours the highest values as a whole.

These sequences were tested against MaxL homodimer (Homo sapiens, UniProt P61244 1-160) (assay: universal protein-binding microarray (PBM); PBS-based mixture, 10 nM His-tagged protein dimer, 2% milk, 200 ng/uL BSA, 50 ng/uL salmon testes DNA, 0.02% TX-100; detection with Alexa 488 anti-His antibody;; high values mean tight binding). Conditions: protein: recombinant; tags: C-terminal His-tag (pET21a); chain copies: 2; dsDNA, one strand shown.
Summary of the method: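 A His-tagged protein dimer at 10 nM was incubated on Agilent 4 x 44 K arrays of the 'all 10-mer' universal design, then labelled with 10 ng/μL fluorophore-conjugated anti-His antibody and scanned on a GenePix 4400A. A fluorescence intensity was assigned to each 8-mer. Binding occupancy is each such intensity normalised to that of the highest-ranked one.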

Sequence of MaxL homodimer (P61244 whole entry): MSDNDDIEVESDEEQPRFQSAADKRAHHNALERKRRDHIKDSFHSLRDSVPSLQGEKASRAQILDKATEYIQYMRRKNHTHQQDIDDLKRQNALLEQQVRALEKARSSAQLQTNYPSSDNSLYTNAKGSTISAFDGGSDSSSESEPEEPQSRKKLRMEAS

First: CACATGTG
Second: TACATGTA
The binding signal of the first is higher: 0.216 normalized occupancy for the first, 0.0978 normalized occupancy for the second.

Going from TACATGGA to AACATGTT, the binding signal rises from 0.0848 normalized occupancy to 0.0895 normalized occupancy.

Compared with CACATCTG, AACATCTG is lower in binding signal: 0.0871 normalized occupancy for the first, 0.0767 normalized occupancy for the second.

Compared with TACATCTA, CACATACG is lower in binding signal: 0.0787 normalized occupancy for the first, 0.0784 normalized occupancy for the second.

Going from GTGGGGCA to ACCCACTA, the binding signal rises from 0.0781 normalized occupancy to 0.085 normalized occupancy.

Compared with CTCCCGAA, AACCTACT is lower in binding signal: 0.0776 normalized occupancy for the first, 0.074 normalized occupancy for the second.

Compared with GGTTGACA, AGACTTGG is lower in binding signal: 0.0758 normalized occupancy for the first, 0.0722 normalized occupancy for the second.

First: AACATGTC
Second: CACATGTA
The binding signal of the first is lower: 0.087 normalized occupancy for the first, 0.147 normalized occupancy for the second.

Compared with AACATGTA, GACATGTA is lower in binding signal: 0.0923 normalized occupancy for the first, 0.0884 normalized occupancy for the second.

Going from GACATGTC to CACATGTC, the binding signal rises from 0.0872 normalized occupancy to 0.159 normalized occupancy.

Compared with ACGGGTGA, CATCTCAA is lower in binding signal: 0.0801 normalized occupancy for the first, 0.0793 normalized occupancy for the second.

Going from TCAGCTGA to GCTACGAC, the binding signal rises from 0.0752 normalized occupancy to 0.078 normalized occupancy.

Going from CGCCACAA to CGCCACGA, the binding signal rises from 0.076 normalized occupancy to 0.0799 normalized occupancy.

First: AGCCACGA
Second: AGCCACGG
The binding signal of the first is higher: 0.0883 normalized occupancy for the first, 0.0742 normalized occupancy for the second.

Going from AGCCACGC to CGCCACGC, the binding signal falls from 0.109 normalized occupancy to 0.0953 normalized occupancy.

First: GATTTTTA
Second: ACGTACAG
The binding signal of the first is lower: 0.0759 normalized occupancy for the first, 0.0776 normalized occupancy for the second.

Compared with CAAATGTA, TCCCTCCA is lower in binding signal: 0.0834 normalized occupancy for the first, 0.075 normalized occupancy for the second.

First: AGACAGAA
Second: CATATGTC
The binding signal of the first is lower: 0.0751 normalized occupancy for the first, 0.0943 normalized occupancy for the second.

Going from TATATGCA to CATATGCC, the binding signal rises from 0.0896 normalized occupancy to 0.095 normalized occupancy.

First: CATATGCA
Second: GATATGCA
The binding signal of the first is higher: 0.0978 normalized occupancy for the first, 0.0792 normalized occupancy for the second.

Going from AATATGTA to AATATGCG, the binding signal falls from 0.0801 normalized occupancy to 0.0761 normalized occupancy.

Going from CATATGTA to CATATGCG, the binding signal rises from 0.0972 normalized occupancy to 0.105 normalized occupancy.

Going from TAGACCTA to GGGGAACA, the binding signal rises from 0.0731 normalized occupancy to 0.081 normalized occupancy.

First: TTACTAAA
Second: TGACTCAA
The binding signal of the first is lower: 0.0728 normalized occupancy for the first, 0.0763 normalized occupancy for the second.

Going from AGGGAGCA to TAGTTGGA, the binding signal rises from 0.0728 normalized occupancy to 0.0742 normalized occupancy.

First: TAAGGACA
Second: CTACGCAC
The binding signal of the first is lower: 0.075 normalized occupancy for the first, 0.0773 normalized occupancy for the second.

Compared with ACCGCGTA, GACGCGTC is higher in binding signal: 0.0727 normalized occupancy for the first, 0.0757 normalized occupancy for the second.

Going from ACCGCGTG to AACGCGTA, the binding signal falls from 0.182 normalized occupancy to 0.0792 normalized occupancy.

First: AACGCGTG
Second: ACCGCGCG
The binding signal of the first is higher: 0.123 normalized occupancy for the first, 0.0856 normalized occupancy for the second.

First: TACGCGTA
Second: CACGCGTC
The binding signal of the first is lower: 0.0797 normalized occupancy for the first, 0.119 normalized occupancy for the second.

First: AACGCGTC
Second: AACGCGTT
The binding signal of the first is lower: 0.0723 normalized occupancy for the first, 0.0813 normalized occupancy for the second.

First: GACGCGTA
Second: CACGCGTA
The binding signal of the first is lower: 0.0737 normalized occupancy for the first, 0.121 normalized occupancy for the second.

First: CCTTAGCC
Second: CGTGCTGC
The binding signal of the first is lower: 0.0725 normalized occupancy for the first, 0.09 normalized occupancy for the second.

Going from CGCTGACA to GCGAGCAA, the binding signal falls from 0.0773 normalized occupancy to 0.0723 normalized occupancy.

Compared with AAGAACAT, GACGGTCA is lower in binding signal: 0.08 normalized occupancy for the first, 0.0718 normalized occupancy for the second.

Compared with GCGACAGA, AAGTCATT is lower in binding signal: 0.0794 normalized occupancy for the first, 0.0758 normalized occupancy for the second.

Compared with CAACATTA, CCGAATGA is lower in binding signal: 0.0824 normalized occupancy for the first, 0.0745 normalized occupancy for the second.

First: AAACACAG
Second: ATCGCGTA
The binding signal of the first is higher: 0.0769 normalized occupancy for the first, 0.0764 normalized occupancy for the second.

Compared with CGCGCGTA, CTCGCGTA is lower in binding signal: 0.0797 normalized occupancy for the first, 0.0788 normalized occupancy for the second.

Compared with ATCGCGTG, ATCGCGTC is lower in binding signal: 0.127 normalized occupancy for the first, 0.0719 normalized occupancy for the second.

First: CACGCGTG
Second: GCCAACCC
The binding signal of the first is higher: 0.17 normalized occupancy for the first, 0.08 normalized occupancy for the second.

Compared with AACATGGT, AGTGAAAG is lower in binding signal: 0.0843 normalized occupancy for the first, 0.0743 normalized occupancy for the second.

Compared with CCCGGTAG, ATGTGAAA is higher in binding signal: 0.0721 normalized occupancy for the first, 0.0872 normalized occupancy for the second.

Going from GTGTGATA to ATGTGATC, the binding signal rises from 0.0856 normalized occupancy to 0.0964 normalized occupancy.

Compared with ATGTGATG, ATCTGATG is lower in binding signal: 0.0968 normalized occupancy for the first, 0.0779 normalized occupancy for the second.

Going from CTGTGATC to ATGTGAAG, the binding signal rises from 0.0728 normalized occupancy to 0.0891 normalized occupancy.

Compared with ATGTGAAT, CTGTGATA is lower in binding signal: 0.0967 normalized occupancy for the first, 0.0741 normalized occupancy for the second.

Going from ATGTGATA to AGGTGATC, the binding signal falls from 0.0999 normalized occupancy to 0.0832 normalized occupancy.

Compared with ATGTGACG, AAGAGGAA is lower in binding signal: 0.0922 normalized occupancy for the first, 0.0726 normalized occupancy for the second.

Compared with AATTATCG, AATTCGAG is lower in binding signal: 0.0772 normalized occupancy for the first, 0.0732 normalized occupancy for the second.

Compared with AAGAGGGC, CTGGTTAC is higher in binding signal: 0.0738 normalized occupancy for the first, 0.0749 normalized occupancy for the second.

Going from ATAGGGAT to CCGAGTAG, the binding signal falls from 0.0812 normalized occupancy to 0.0732 normalized occupancy.

First: GATGATAA
Second: AGAATGTG
The binding signal of the first is lower: 0.078 normalized occupancy for the first, 0.0881 normalized occupancy for the second.

Compared with ATGGTAGG, CTTACTAA is lower in binding signal: 0.0818 normalized occupancy for the first, 0.0721 normalized occupancy for the second.

Going from CTCGTGGC to CTCGTGGA, the binding signal falls from 0.119 normalized occupancy to 0.103 normalized occupancy.

First: ATCGTGGC
Second: CTAGTGGC
The binding signal of the first is higher: 0.086 normalized occupancy for the first, 0.0765 normalized occupancy for the second.

Going from ATCGTGGA to GTCGTGGA, the binding signal rises from 0.084 normalized occupancy to 0.0856 normalized occupancy.

First: CATCTCTA
Second: CAATTATG
The binding signal of the first is higher: 0.0817 normalized occupancy for the first, 0.0802 normalized occupancy for the second.

First: GAACACGC
Second: GAACACAC
The binding signal of the first is higher: 0.108 normalized occupancy for the first, 0.0767 normalized occupancy for the second.

Going from CAACACGA to AAACACGC, the binding signal rises from 0.0817 normalized occupancy to 0.0929 normalized occupancy.

First: CAACACGC
Second: GAACACGA
The binding signal of the first is higher: 0.0995 normalized occupancy for the first, 0.0948 normalized occupancy for the second.

First: ATTAGCGG
Second: ACATTGAA
The binding signal of the first is lower: 0.0719 normalized occupancy for the first, 0.0824 normalized occupancy for the second.

First: ACGAGAGG
Second: AAACAAAG
The binding signal of the first is higher: 0.0776 normalized occupancy for the first, 0.0763 normalized occupancy for the second.

Going from GAATGCAC to GTATGCAC, the binding signal rises from 0.0772 normalized occupancy to 0.0856 normalized occupancy.

Compared with GCATGCAC, GCATGCAA is lower in binding signal: 0.11 normalized occupancy for the first, 0.0988 normalized occupancy for the second.

Going from TCATGCAA to ACATGCAA, the binding signal falls from 0.0829 normalized occupancy to 0.0826 normalized occupancy.

Compared with ATGGAAGC, TGAATCCA is lower in binding signal: 0.0783 normalized occupancy for the first, 0.0757 normalized occupancy for the second.

Going from TCGTTCCA to CCATAGCC, the binding signal falls from 0.0775 normalized occupancy to 0.0762 normalized occupancy.

First: GCACACGA
Second: ACACACGG
The binding signal of the first is higher: 0.0896 normalized occupancy for the first, 0.083 normalized occupancy for the second.

Compared with CCACACGA, GCACACAC is lower in binding signal: 0.0959 normalized occupancy for the first, 0.0907 normalized occupancy for the second.

Going from ACACACGT to CCACACGG, the binding signal falls from 0.0986 normalized occupancy to 0.0835 normalized occupancy.

Compared with AAACACGG, GCACACGC is higher in binding signal: 0.0741 normalized occupancy for the first, 0.1 normalized occupancy for the second.

Compared with AAACACGA, TCACACGA is higher in binding signal: 0.0848 normalized occupancy for the first, 0.0859 normalized occupancy for the second.

Compared with ACACACGA, AAACACGT is higher in binding signal: 0.0911 normalized occupancy for the first, 0.106 normalized occupancy for the second.

First: GTTTCCTA
Second: AATATAAG
The binding signal of the first is lower: 0.0787 normalized occupancy for the first, 0.0817 normalized occupancy for the second.

Compared with CCCCTAAC, AACACTAC is lower in binding signal: 0.0774 normalized occupancy for the first, 0.0726 normalized occupancy for the second.

Going from AATAGTGC to GGAGAGAC, the binding signal rises from 0.0733 normalized occupancy to 0.0742 normalized occupancy.

Going from AGACACGC to CCACACAA, the binding signal falls from 0.0922 normalized occupancy to 0.0772 normalized occupancy.

Going from ACACACGC to ACACACAC, the binding signal falls from 0.103 normalized occupancy to 0.0915 normalized occupancy.

Going from CCACACAC to CCACACGC, the binding signal rises from 0.0837 normalized occupancy to 0.0953 normalized occupancy.

First: ACTAACAA
Second: GCTTACCA
The binding signal of the first is higher: 0.0766 normalized occupancy for the first, 0.0723 normalized occupancy for the second.

Compared with GCAATCTA, ATTAAAGA is higher in binding signal: 0.0722 normalized occupancy for the first, 0.0773 normalized occupancy for the second.

Compared with CTATTAAC, GTAGTAAA is lower in binding signal: 0.0779 normalized occupancy for the first, 0.0757 normalized occupancy for the second.

Compared with AGGACCAT, ACTATTCG is lower in binding signal: 0.0823 normalized occupancy for the first, 0.0759 normalized occupancy for the second.

First: CAAGCATG
Second: CAAGCATA
The binding signal of the first is higher: 0.105 normalized occupancy for the first, 0.0775 normalized occupancy for the second.

First: CAAGCATC
Second: AAAGCATA
The binding signal of the first is lower: 0.0744 normalized occupancy for the first, 0.0783 normalized occupancy for the second.

Going from AAAGCATC to AAAGCATG, the binding signal rises from 0.0796 normalized occupancy to 0.104 normalized occupancy.
